Over roughly 35,000 sequences, “fluorescence intensity (a.u.)” has its median near 10,000; the highest 2% begin near 52,000. This excerpt belongs to a sample that is enriched for the highest values.
Target: T1, OsWOX13 (Oryza sativa, UniProt Q5QMM3 1-267)
T1 sequence: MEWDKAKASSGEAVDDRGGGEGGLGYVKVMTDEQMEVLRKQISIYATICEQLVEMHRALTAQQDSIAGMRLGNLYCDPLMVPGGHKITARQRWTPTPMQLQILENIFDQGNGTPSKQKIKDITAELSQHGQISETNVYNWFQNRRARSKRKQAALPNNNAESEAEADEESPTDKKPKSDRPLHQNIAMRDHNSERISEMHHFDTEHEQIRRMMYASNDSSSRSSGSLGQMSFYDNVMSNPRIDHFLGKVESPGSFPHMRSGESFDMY
Assay: protein-binding microarray (RPBM); PBS, 2% BSA, 51.3 ng/ul salmon testes DNA, 50 uM zinc acetate, 200 nM TF, 25 C, 1 h; high values mean tight binding
Conditions: protein: recombinant; tags: N-terminal polyhistidine and DsRed monomer fusion (pET32a); label: CyDye5-dUTP incorporated in the synthesized complementary strand; 3' TTTTT single-stranded linker to array surface; dsDNA, one strand shown
Outline: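 The binding signal is fluorescence intensity per feature, in arbitrary units, read on an Axon 4000B scanner. Polyhistidine- and DsRed-tagged transcription factors (N-terminal fusions) from E. coli BL21-CodonPlus were purified on Ni–NTA and applied at 200 nM for 1 h at 25 °C to a double-stranded, BSA-blocked custom Agilent array in buffer with 50 µM zinc acetate.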

Sequence | binding signal
ACATCACTAATTAATGTAATTTAAGTGGCTCATTTGCTCACGGAGTCACCTAGTGCAG | 31900 fluorescence intensity (a.u.)
GATTAAGATTTTATCCGATTGATGATGCGCCGTAGCAGTGCGGAGTCACCTAGTGCAG | 8650 fluorescence intensity (a.u.)
ATCTCCAAAATTTTAAATTTTAATTAAAACCTAACTTACACGGAGTCACCTAGTGCAG | 6930 fluorescence intensity (a.u.)
TTCCGGTGATTAGTCAACTGCCACGACCAGATTAATCTACCGGAGTCACCTAGTGCAG | 20300 fluorescence intensity (a.u.)
CCTAATTTGCGTGATTGGATTGGTTGGTTGTGTTGTAATGCGGAGTCACCTAGTGCAG | 65000 fluorescence intensity (a.u.)
TAGAAGTTTGATTGAAATTGAAACGATATGATGGAAAAGTCGGAGTCACCTAGTGCAG | 44500 fluorescence intensity (a.u.)
TGTTAGATGATAAAACATGATTAATATTTTATGCGTGACTCGGAGTCACCTAGTGCAG | 8120 fluorescence intensity (a.u.)
CAATGACTGATTACTGTGTTGATAGAATTTCATATACATTCGGAGTCACCTAGTGCAG | 34300 fluorescence intensity (a.u.)
GCGTCCATCTAATCTAATCTAACCACCCTGCACGAATCGCCGGAGTCACCTAGTGCAG | 8750 fluorescence intensity (a.u.)
ATATGATTAATATTTTATGCGATTAATATTTTATGCGTGACGGAGTCACCTAGTGCAG | 41400 fluorescence intensity (a.u.)
GAGAACTCTAATGAATTAGATTATATTCATGCTTGTTGATCGGAGTCACCTAGTGCAG | 5820 fluorescence intensity (a.u.)
TCAATTAATATATAATTGGCATTGGGTTTGATCATCTCTGCGGAGTCACCTAGTGCAG | 50700 fluorescence intensity (a.u.)
CTCTCTCTCTGATTAGTTAATTGAATACATTGTAAGGGCCCGGAGTCACCTAGTGCAG | 41200 fluorescence intensity (a.u.)
ATAAAATTTTAAAATTTAAATTGTAGCCACAACTGATAAGCGGAGTCACCTAGTGCAG | 15500 fluorescence intensity (a.u.)
CTTAACTTTAAATATATAATTTTATAATAATTTTACGTTGCGGAGTCACCTAGTGCAG | 17500 fluorescence intensity (a.u.)
CTAATTGATTAGTAAACTATTTATATAGGACTGTTGTTTTCGGAGTCACCTAGTGCAG | 58300 fluorescence intensity (a.u.)
TTGATTGGATAATTTTGTGGTTTGGGAAGAAATGGTGATGCGGAGTCACCTAGTGCAG | 64000 fluorescence intensity (a.u.)
TAAATAAATGATTGGGCTTGTTAATGGGCTTCCTCTTCCTCGGAGTCACCTAGTGCAG | 41900 fluorescence intensity (a.u.)
ATTAAATAATTTCTTTGATAAAATTGTTTTGCAGGCATATCGGAGTCACCTAGTGCAG | 22300 fluorescence intensity (a.u.)
CTTGATTAGTAGTTGGTTGCTCTTCTTCTTGTTCTTGGTTCGGAGTCACCTAGTGCAG | 64200 fluorescence intensity (a.u.)
AGTTTAATGGTGATAATATGATTTCAAAATCTGACAACCGCGGAGTCACCTAGTGCAG | 12500 fluorescence intensity (a.u.)

Sequence | binding signal
GCCTAAGATAATTGATAAGAGTGCTTAAAGTGTACAACCGCGGAGTCACCTAGTGCAG | 37500 fluorescence intensity (a.u.)
GTTAAACTAATTTGAATTTGTTAGTACAGTTTGCATTTCACGGAGTCACCTAGTGCAG | 25500 fluorescence intensity (a.u.)
GAAATAATTAATTAATTTAATTAATTGATTGACACAAGTACGGAGTCACCTAGTGCAG | 65000 fluorescence intensity (a.u.)
GAGCCTAATTAATTCGTGATTAGCCTAATGACGGATTAATCGGAGTCACCTAGTGCAG | 57400 fluorescence intensity (a.u.)
GTGATAATGTCCATCAATCTAGCAAATCATTCTCACAACGCGGAGTCACCTAGTGCAG | 26800 fluorescence intensity (a.u.)
TCATAACTAATATTTAAATGGTATTTGAACATCCCATGGACGGAGTCACCTAGTGCAG | 9720 fluorescence intensity (a.u.)
GTTGATTAGCATATATTATTGGTTGCATGTTAGGCTTCCACGGAGTCACCTAGTGCAG | 54700 fluorescence intensity (a.u.)
TTTATATTATTTGTCAATCTTATTGTCAACTTATTAATCACGGAGTCACCTAGTGCAG | 5140 fluorescence intensity (a.u.)
TTGATTGACTAAACTGTCACGTCAGCGTCATATTGACGAACGGAGTCACCTAGTGCAG | 54900 fluorescence intensity (a.u.)
ACATGACTAATCTTATTGACTTAAGAGCTGATTAGGATACCGGAGTCACCTAGTGCAG | 20200 fluorescence intensity (a.u.)
TCTGATAGCTTGTGAGGGTTTCATTCATCCTCTGCTAGTGCGGAGTCACCTAGTGCAG | 6630 fluorescence intensity (a.u.)
TTAACTGATTGATGCTCAAGTGGATTGATCGATTTTGTTGCGGAGTCACCTAGTGCAG | 65500 fluorescence intensity (a.u.)
TATAGTGCAGATTTTGAAATTGATGAGTGCACGTTTGGGCCGGAGTCACCTAGTGCAG | 6560 fluorescence intensity (a.u.)
GATAATGGCCCTTAAATTGATTGCAACTCACGGTGATACACGGAGTCACCTAGTGCAG | 44800 fluorescence intensity (a.u.)
GGTAATGATTTAACACCACCTAATTTATTTTGAACAAGCTCGGAGTCACCTAGTGCAG | 20500 fluorescence intensity (a.u.)
TATATTATTTGTCAATCTTATTGTCAACTTATTAATCATCCGGAGTCACCTAGTGCAG | 7160 fluorescence intensity (a.u.)
TTTGATTTGGGAAAGATAATATATCTTGCTACTTTGTCTTCGGAGTCACCTAGTGCAG | 18200 fluorescence intensity (a.u.)
AAAGTGACTGAATTTTAAGTCATCGGAAATTTACACGCTCCGGAGTCACCTAGTGCAG | 15400 fluorescence intensity (a.u.)
AAAATAAATTGACAACATTCGTACAATATATATAAATATCCGGAGTCACCTAGTGCAG | 25900 fluorescence intensity (a.u.)
TCCGATTAATGTGGAAATTTCTAGCCTCCACAGCGAACGTCGGAGTCACCTAGTGCAG | 8650 fluorescence intensity (a.u.)
AGCCTAATTAATCCGTCATTAGCAAATATTTACTGTAGCACGGAGTCACCTAGTGCAG | 28400 fluorescence intensity (a.u.)

From article PMC7819943, “Rice protein-binding microarrays: a tool to detect cis-acting elements near promoter regions in rice”
